Measurements published in PMC7862700, “An all-to-all approach to the identification of sequence-specific readers for epigenetic DNA modifications on cytosine”.

Assays:
Assay in all cases: DAPPL (digital affinity profiling via proximity ligation, sequencing); 10 mM Tris-HCl pH 7.5, 50 mM NaCl, 1 mM DTT, 4% glycerol, room temperature, 30 min; GST-TFs on glutathione beads, 16-mer random dsDNA library, 0.1% formaldehyde crosslink after washing; high values mean tight binding
Conditions in all cases: protein: recombinant; tags: N-terminal GST; dsDNA, one strand shown
FEV = molecular target: T1, FEV (Homo sapiens, UniProt Q99581 1-238)
T1 sequence: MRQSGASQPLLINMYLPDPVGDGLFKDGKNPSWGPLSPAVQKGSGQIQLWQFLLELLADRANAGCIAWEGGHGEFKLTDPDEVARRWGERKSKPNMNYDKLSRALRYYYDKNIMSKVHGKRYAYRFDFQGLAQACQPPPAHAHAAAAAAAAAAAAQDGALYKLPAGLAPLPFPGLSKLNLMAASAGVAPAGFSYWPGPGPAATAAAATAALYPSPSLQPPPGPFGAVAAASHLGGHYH
Method in brief: (§1)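 The binding signal reported is, for every hexamer, its read frequency for a factor over its read frequency for the tag-only sample. Reads came from pools of yeast-expressed, GST-fused human transcription factors on glutathione beads, barcoded with DNA and mixed with that sample, which were incubated with 200 nmole of a random double-stranded 16-mer DNA library in Tris/NaCl/DTT/glycerol buffer at room temperature for 30 min. After washing, the pools were crosslinked with 0.1% formaldehyde, proximity-ligated with BsaI/T4 ligase for 1 h at 37 °C, PCR-amplified and sequenced on an Illumina NextSeq500.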

ETV5 = ETV5 (Homo sapiens, UniProt P41161 1-510)
ETV5, sequence (P41161 whole entry): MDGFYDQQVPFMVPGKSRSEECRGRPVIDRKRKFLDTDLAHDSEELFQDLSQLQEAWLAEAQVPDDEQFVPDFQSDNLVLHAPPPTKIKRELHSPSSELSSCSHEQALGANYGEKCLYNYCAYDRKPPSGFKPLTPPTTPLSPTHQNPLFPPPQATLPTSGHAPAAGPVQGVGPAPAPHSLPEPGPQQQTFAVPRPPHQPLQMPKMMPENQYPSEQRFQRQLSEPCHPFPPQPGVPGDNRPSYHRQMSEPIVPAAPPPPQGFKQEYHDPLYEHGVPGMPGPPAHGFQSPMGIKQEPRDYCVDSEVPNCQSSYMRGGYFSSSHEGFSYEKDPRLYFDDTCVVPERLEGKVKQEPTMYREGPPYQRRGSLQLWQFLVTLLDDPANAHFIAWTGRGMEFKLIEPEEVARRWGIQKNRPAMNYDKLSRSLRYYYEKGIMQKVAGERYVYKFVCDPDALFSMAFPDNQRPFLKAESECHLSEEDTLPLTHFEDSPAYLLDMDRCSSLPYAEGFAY
Method in brief: as §1

SPIC = molecular target: T2, SPIC (Homo sapiens, UniProt Q8N5J4 1-248)
T2 sequence: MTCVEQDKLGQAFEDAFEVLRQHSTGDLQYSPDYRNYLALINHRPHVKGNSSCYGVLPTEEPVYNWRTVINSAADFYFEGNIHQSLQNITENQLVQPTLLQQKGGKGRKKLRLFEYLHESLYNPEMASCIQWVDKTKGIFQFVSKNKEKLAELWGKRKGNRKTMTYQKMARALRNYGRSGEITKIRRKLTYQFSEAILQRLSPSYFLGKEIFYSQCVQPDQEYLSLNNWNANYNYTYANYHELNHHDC
Method in brief: as §1

ELF4 = ELF4 (Homo sapiens, UniProt Q99607 1-663)
ELF4, sequence (Q99607 whole entry): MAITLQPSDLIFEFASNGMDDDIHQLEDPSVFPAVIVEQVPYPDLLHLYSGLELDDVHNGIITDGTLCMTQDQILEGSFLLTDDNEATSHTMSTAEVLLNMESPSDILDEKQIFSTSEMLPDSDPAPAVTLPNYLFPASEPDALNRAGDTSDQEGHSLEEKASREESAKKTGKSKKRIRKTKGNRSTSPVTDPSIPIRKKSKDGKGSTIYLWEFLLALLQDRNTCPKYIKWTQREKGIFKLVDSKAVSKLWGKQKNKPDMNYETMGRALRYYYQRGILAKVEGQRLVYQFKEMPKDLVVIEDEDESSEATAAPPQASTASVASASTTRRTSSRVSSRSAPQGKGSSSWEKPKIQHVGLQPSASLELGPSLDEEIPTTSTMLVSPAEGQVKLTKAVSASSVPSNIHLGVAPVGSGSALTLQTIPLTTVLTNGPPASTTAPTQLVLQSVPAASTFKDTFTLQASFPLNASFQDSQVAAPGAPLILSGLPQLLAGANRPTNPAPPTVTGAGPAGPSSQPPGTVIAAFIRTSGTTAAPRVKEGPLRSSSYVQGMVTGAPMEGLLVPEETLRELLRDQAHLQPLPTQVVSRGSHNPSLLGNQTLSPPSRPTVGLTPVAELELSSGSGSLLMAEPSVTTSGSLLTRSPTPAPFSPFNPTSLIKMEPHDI
Method in brief: as §1

ERF = molecular target: T3, ERF (Homo sapiens, UniProt P50548 1-548)
T3 sequence: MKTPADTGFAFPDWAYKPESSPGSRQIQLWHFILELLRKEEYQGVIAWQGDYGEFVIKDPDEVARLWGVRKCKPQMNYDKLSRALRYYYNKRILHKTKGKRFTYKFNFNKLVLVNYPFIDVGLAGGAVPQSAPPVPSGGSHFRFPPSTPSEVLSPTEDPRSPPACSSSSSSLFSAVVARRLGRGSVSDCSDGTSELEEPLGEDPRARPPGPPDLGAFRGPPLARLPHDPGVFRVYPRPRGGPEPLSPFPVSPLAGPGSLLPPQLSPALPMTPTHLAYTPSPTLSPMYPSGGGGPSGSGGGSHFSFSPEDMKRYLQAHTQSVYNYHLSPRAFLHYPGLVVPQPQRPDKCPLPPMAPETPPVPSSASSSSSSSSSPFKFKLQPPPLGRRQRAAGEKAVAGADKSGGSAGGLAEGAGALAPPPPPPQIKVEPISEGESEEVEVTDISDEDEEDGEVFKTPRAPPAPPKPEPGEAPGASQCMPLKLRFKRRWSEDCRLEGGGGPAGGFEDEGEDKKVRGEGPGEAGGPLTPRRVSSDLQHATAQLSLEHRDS
Method in brief: as §1

ETV3L = molecular target: T4, ETV3L (Homo sapiens, UniProt Q6ZN32 1-361)
T4 sequence: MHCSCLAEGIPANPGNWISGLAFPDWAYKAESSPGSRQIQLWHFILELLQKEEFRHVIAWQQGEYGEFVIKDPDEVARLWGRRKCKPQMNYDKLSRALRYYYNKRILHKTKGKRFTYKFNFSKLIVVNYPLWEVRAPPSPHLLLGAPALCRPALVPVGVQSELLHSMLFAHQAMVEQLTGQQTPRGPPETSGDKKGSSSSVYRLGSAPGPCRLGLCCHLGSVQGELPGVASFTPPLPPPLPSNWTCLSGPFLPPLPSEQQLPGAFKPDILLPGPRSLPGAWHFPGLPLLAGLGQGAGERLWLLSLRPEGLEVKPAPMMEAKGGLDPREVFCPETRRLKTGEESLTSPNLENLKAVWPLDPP
Method in brief: as §1

ETS2 = molecular target: T5, ETS2 (Homo sapiens, UniProt P15036 1-469)
T5 sequence: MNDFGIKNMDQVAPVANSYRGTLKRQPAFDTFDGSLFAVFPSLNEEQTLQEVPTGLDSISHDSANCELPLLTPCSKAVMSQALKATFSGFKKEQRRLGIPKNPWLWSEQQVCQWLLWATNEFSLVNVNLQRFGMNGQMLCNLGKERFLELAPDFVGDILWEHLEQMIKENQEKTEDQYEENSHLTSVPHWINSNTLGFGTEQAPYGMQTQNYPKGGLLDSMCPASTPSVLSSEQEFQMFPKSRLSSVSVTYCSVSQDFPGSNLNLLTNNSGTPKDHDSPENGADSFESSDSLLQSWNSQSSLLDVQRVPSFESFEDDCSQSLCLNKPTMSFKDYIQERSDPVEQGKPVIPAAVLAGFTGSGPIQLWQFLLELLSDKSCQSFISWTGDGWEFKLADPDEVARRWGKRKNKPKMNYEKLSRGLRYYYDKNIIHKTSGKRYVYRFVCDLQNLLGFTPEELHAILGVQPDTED
Method in brief: as §1

SPDEF = molecular target: T6, SPDEF (Homo sapiens, UniProt O95238 1-335)
T6 sequence: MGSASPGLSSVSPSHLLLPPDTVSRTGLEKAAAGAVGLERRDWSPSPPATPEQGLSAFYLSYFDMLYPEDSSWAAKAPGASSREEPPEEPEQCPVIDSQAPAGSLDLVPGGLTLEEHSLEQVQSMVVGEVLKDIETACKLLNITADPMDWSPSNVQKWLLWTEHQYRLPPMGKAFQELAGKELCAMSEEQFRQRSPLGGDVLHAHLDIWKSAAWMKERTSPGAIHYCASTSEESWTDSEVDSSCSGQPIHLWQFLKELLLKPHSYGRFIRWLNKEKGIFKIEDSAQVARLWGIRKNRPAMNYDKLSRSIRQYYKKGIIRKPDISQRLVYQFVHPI
Method in brief: as §1

ETV3 = molecular target: T7, ETV3 (Homo sapiens, UniProt P41162-2 1-143)
T7 sequence: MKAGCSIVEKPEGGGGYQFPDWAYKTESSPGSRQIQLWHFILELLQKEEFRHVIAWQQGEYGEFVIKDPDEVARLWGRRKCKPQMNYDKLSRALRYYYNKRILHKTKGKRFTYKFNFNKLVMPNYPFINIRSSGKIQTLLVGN
Method in brief: as §1

ETV6 = ETV6 (Homo sapiens, UniProt P41212 1-452)
ETV6, sequence (P41212 whole entry): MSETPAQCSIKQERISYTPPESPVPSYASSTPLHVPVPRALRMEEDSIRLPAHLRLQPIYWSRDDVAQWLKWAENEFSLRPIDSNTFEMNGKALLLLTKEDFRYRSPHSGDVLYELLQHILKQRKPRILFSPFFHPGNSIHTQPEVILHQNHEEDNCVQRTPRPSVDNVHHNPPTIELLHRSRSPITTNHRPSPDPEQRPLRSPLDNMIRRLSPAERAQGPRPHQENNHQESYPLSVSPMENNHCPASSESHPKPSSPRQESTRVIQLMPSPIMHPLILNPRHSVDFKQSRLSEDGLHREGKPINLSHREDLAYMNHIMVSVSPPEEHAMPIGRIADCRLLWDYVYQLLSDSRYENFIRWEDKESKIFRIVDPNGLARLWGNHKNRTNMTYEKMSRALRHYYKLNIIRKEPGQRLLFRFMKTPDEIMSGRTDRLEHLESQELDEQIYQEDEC
Method in brief: as §1

TGCCAA
binding signal (FEV): 1.12 fold enrichment (6-mer frequency, TF over GST control)
binding signal (ETV5): 1.08 fold enrichment (6-mer frequency, TF over GST control)
binding signal (SPIC): 1.08 fold enrichment (6-mer frequency, TF over GST control)
binding signal (ELF4): 1.12 fold enrichment (6-mer frequency, TF over GST control)
binding signal (ERF): 1.15 fold enrichment (6-mer frequency, TF over GST control)
binding signal (ETV3L): 1.21 fold enrichment (6-mer frequency, TF over GST control)
binding signal (ETS2): 1.12 fold enrichment (6-mer frequency, TF over GST control)
binding signal (SPDEF): 1.08 fold enrichment (6-mer frequency, TF over GST control)
binding signal (ETV3): 1.13 fold enrichment (6-mer frequency, TF over GST control)
binding signal (ETV6): 1.08 fold enrichment (6-mer frequency, TF over GST control)
